Only some compounds are listed: those with a hit (about 2.9% of all), similar ones and a draw of the others.
MEKK2wt PB1 HTS = raises or lowers MEK5 binding to wildtype human MEKK2 PB1 domain; AID 1531; Q9Y2U5; binding response (% of control), % at 10 µM; bead flow cytometry, Alexa488-MEK5 binding to MEKK2 WT; actives lie on both sides; 290,000 tested, 1.1% active; in the data active means binding response below about 67% or above about 130%
Beta2AR agonist = human beta-2 adrenergic receptor agonism by FAP; Am2.2-beta2AR cells, FAP receptor internalization, flow cytometry; response, % (concentration not given with the values); 340,000 tested, 0.43% active;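 active means response above a set limit, near 3 SD of response in nonfluorescent compounds, cut at about 42% in these data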
MEKK2mut PB1 HTS = signal of MEK5 binding to mutant human MEKK2 PB1 domain; percent response, % at 10 µM; 290,000 tested, 0.35% active; AID 1530; bead flow cytometry, Alexa488-MEK5 binding to MEKK2 mutant; in the data active means percent response above about 24%, passing the limit was not always enough
MEKK3 PB1 HTS = modulators (inhibitors or enhancers) of MEK5 binding to human MEKK3 PB1 domain. Q99759. bead-based flow cytometry, Alexa488-MEK5 binding to MEKK3; actives lie on both sides; 0 = blocked by unlabeled MEK5, 100 = vehicle. binding response (% of control), % at 10 µM. 290,000 tested, 1.4% active. AID 1529;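 active means binding response more than 3 SD above or below the average of its plate-row segment, actives on both sides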;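 further: Alexa488 bead fluorescence after subtracting the streptavidin-only scavenger bead signal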
GRK2 aptamer HTS = blocks RNA aptamer binding to human GRK2; P25098; bead flow cytometry, FAM-aptamer displacement from GRK2; inhibition of aptamer binding, % at 10 µM; 330,000 tested, 0.59% active; AID 488847;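 active means inhibition of aptamer binding above 40%, roughly 3 SD of noise, on plates passing a quality check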;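 further: median bead fluorescence of bound FAM aptamer so fluorescent compounds give negative values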
The depositor's hits bear a star; . = not tested or not shown; [ ] = remark or other dose.

SMILES | MEKK2wt PB1 HTS | Beta2AR agonist | MEKK2mut PB1 HTS | MEKK3 PB1 HTS | GRK2 aptamer HTS
O=C(c1ccc(F)cc1)C1CCN(C(=S)Nc2ccc(F)cc2)CC1 | 103 | -3 | 2 | 101 | 6
COc1ccc(C(=O)C2CCCN(Cc3cn[nH]c3-c3ccccc3)C2)cc1OC (configuration not stated) | 92 | 1 | -6 | 103 | 18
COc1cccc(N2CCN(c3ncnc4c3[nH]c3ccc(F)cc34)CC2C)c1 (configuration not stated) | 164* | 41 | 21 | 109 | 0
Cc1nnc2ccc(-c3ccc(NC(=O)c4cccnc4Cl)cc3)nn12 | 97 | -3 | -1 | 106 | 4
COC(=O)C1=C(O)/C(=C\c2ccc(CNC(=O)C(=O)Nc3ccc(C)cc3)o2)N=C1C | 101 | 56* | 3 | 104 | 0
COc1ccc(-c2csc3nc(C(C)C)oc(=O)c23)cc1OC | 103 | -4 | 3 | 100 | 1
Cc1ccccc1C(=O)Nc1ccc(C(=O)N/N=C/c2ccc(O)cc2)cc1 | 59*[inhibitor] | 11 | -22 | 92 | 5
COc1ccc(CNC(=O)C2CCN(S(=O)(=O)c3ccc4c(c3)C(C)(C)C(=O)N4C)CC2)cc1 | 108 | 3 | 5 | 101 | 0
CN(C)CCNc1ncnc2oc(-c3ccccc3)c(-c3ccccc3)c12 | 122 | 12 | 17 | 109 | 0
Cc1ccc(Nc2ncnc3ccccc23)cc1 | 97 | 4 | -9 | 100 | 0
CCN(Cc1ccccc1)c1ccc(/C=N/N=C(N)N)cc1 | 115 | 63* | 3 | 93 | 0
O=C(CCl)N=c1sccn1Cc1cccc2ccccc12 | 90 | 50* | -4 | 99 | .
CCOc1ccccc1C=NNC(=O)C1CC1 | . | -14 | . | . | .
Cc1ccc(CNC(=O)c2cc(Cl)cc(Cl)c2)n1C | 105 | 3 | 4 | 102 | 0
Nc1c(/C=C2/C=CC(=O)C(O)=C2)c(=O)nc2sc(CC(=O)N3CCCCC3)nn12 | 95 | -7 | -3 | 96 | 41*
O=C(COC(=O)c1ccc2c(c1)C(=O)N(c1cccc3ncccc13)C2=O)c1ccc(Cl)cc1 | 80 | 63* | -2 | 70*[inhibitor] | 0
Cc1ccc(-n2nnnc2SCC(=O)NC(=O)Nc2ccc3c(c2)OCCO3)cc1 | 91 | -8 | -5 | 85 | 1
Cc1ccc2cc(CCNS(=O)(=O)c3ccc(F)cc3)c(=O)[nH]c2c1C | 102 | 43* | 1 | 106 | 7
COc1ccc(CC(=O)Nc2cccc(-c3cn4ccccc4n3)c2)cc1 | 104 | -5 | 2 | 104 | 3
CCOc1ccccc1C(=O)OC(C)C(=O)Nc1ccc(S(=O)(=O)N2CCCC2)cc1 (configuration not stated) | . | 6 | . | . | 0
CCCCCOP(=O)(c1ccccc1)c1ccccc1 | 108 | 2 | 13 | 104 | 0
Cc1cc2cc(C=O)c(Cl)nc2cc1C | 92 | 48* | -3 | 98 | 2
Cc1nn(CC(C)C)c2sc(C(=O)NC3CC(C)(C)NC(C)(C)C3)cc12 | 105 | -8 | 7 | 104 | 0
COc1ccc(CC2=CC(=O)c3ccccc3C2=O)cc1 | 108 | 56* | 6 | 104 | 1
O=C(CCl)N=c1sccn1Cc1ccc(Cl)cc1Cl | 59 | 67* | -15 | 65 | 3
SMILES | MEKK2wt PB1 HTS | Beta2AR agonist | MEKK2mut PB1 HTS | MEKK3 PB1 HTS | GRK2 aptamer HTS
O=C(O)c1ccc2c(c1)C1C=CCC1C(c1cc3c(cc1Br)OCO3)N2 (configuration not stated) | 98 | 5 | -6 | 100 | 0
COc1ccc(-c2nc(CN3CCCC(C(=O)NC4CCCC4)C3)c(C)o2)cc1 (configuration not stated) | 117 | 1 | 3 | 108 | 0
Cc1ccc(-n2nc3c(c2NC(=O)c2ccc4c(c2)OCO4)CS(=O)(=O)C3)cc1 | 0.0*[inhibitor] | 4 | -18 | 2.0*[inhibitor] | 2
COc1cc2c(cc1NC(=O)c1cc(-c3ccncc3)nc3ccccc13)oc1ccccc12 | 16* | 28 | 17 | 92 | 0
COc1ccccc1N1CCN(CCCNC(=O)C2CCCN(c3ncnc4c3nc3n4CCCCC3)C2)CC1 (configuration not stated) | 136* | 3 | 21 | 103 | 0
COc1ccc(C(=O)COC(=O)C(CC(C)C)N2C(=O)c3ccccc3C2=O)cc1 (configuration not stated) | 99 | 4 | 2 | 100 | 0
O=C(O)c1[nH]c2ccccc2c1CC(=O)N1CCOCC1 | 95 | 0 | -23 | 96 | 0
CC1OC(OC2C(OC3C(O[C@H]4CC[C@]5(C)C6C=C[C@]78OC[C@@]9(CC[C@@H](C)[C@H](C)C97)[C@H](O)C[C@@]8(C)[C@]6(C)CC[C@H]5C4(C)C)OC(C)C(O)C3O)OC(CO)C(O)C2O)C(O)C(O)C1O (some centres not stated) | 80 | . | -21 | 82 | .
